Reference: the supplement of paper PMC10849652
Of roughly 7,900 targets only a part is listed; those with a hit were picked by preference. About 0.6% of all pairs of compound and target were hits.

What follows are targets tested with CC[C@H](C)[C@@H](C(=O)N[C@@H]([C@@H](C)O)C(=O)N[C@@H](CC(C)C)C(=O)[C@]1(CO1)C)NC(=O)[C@H]([C@@H](C)CC)N(C)C(=O)C [epoxomicin] (assay: log2 fold change, soluble protein after heating vs DMSO (PISA); higher = thermal stabilisation; K562 cells, 10 uM, 30 min; active = over 0.2 and 3.5 SD of the protein, either way, in both replicates (recomputed)).
Outline: (§1)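 Aliquots of K562 cells (2×10^6 cells/mL) treated with 10 μM compound for 30 min were heated for 3 min over 48°C-58°C. After pooling and extraction in PBS with 0.5% NP-40 at 4°C, soluble protein from a 21,000xg, 90 min spin was quantified by TMTpro 16plex LC-MS/MS with channel sums equalised. Thermal stability is expressed against control samples, from duplicates, as a log2 fold change.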

UniProt Q9H4L5, sequence (Q9H4L5 whole entry, looked up): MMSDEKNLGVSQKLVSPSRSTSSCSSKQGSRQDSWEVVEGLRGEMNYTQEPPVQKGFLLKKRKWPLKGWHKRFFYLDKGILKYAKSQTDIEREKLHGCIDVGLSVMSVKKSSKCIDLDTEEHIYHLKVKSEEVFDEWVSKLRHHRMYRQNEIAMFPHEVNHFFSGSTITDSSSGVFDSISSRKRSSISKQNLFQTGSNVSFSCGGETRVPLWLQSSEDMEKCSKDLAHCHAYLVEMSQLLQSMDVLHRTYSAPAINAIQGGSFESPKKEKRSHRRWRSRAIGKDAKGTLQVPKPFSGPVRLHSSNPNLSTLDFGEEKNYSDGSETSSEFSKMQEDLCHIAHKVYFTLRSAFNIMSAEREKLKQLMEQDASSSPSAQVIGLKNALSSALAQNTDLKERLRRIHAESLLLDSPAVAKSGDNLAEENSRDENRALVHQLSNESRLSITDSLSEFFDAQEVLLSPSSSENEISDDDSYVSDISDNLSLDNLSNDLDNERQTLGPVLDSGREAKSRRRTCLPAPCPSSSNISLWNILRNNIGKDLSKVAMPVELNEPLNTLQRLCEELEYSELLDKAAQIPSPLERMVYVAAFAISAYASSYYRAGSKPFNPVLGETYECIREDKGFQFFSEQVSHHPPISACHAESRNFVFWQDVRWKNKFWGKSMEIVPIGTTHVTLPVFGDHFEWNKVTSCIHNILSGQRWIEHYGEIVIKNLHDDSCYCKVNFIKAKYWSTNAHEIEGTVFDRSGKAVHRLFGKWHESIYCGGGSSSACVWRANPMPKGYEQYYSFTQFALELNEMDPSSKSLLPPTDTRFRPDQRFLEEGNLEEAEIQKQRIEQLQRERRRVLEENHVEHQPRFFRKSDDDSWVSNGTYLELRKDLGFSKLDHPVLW
UniProt P51956, sequence (P51956 whole entry, looked up): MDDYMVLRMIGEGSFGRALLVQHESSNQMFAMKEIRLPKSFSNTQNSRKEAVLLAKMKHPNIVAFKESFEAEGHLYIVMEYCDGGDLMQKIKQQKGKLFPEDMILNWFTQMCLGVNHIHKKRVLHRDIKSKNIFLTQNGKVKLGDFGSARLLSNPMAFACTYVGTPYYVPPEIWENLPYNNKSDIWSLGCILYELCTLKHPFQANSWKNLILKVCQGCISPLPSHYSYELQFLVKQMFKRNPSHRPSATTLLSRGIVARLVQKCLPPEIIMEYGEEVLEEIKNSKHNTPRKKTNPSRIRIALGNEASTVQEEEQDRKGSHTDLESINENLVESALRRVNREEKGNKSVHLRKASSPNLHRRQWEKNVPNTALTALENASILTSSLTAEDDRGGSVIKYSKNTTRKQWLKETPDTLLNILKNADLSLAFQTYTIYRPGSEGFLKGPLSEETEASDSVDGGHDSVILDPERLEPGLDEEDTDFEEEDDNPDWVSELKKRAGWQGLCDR
UniProt Q9BSU3, sequence (Q9BSU3 whole entry, looked up): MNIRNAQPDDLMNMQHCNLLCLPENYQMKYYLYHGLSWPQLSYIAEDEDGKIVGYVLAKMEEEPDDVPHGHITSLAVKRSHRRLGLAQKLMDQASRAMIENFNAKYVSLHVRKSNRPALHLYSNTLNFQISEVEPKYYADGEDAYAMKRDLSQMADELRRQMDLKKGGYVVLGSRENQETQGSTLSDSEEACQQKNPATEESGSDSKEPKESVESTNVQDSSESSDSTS
UniProt P03886, sequence (P03886 whole entry, looked up): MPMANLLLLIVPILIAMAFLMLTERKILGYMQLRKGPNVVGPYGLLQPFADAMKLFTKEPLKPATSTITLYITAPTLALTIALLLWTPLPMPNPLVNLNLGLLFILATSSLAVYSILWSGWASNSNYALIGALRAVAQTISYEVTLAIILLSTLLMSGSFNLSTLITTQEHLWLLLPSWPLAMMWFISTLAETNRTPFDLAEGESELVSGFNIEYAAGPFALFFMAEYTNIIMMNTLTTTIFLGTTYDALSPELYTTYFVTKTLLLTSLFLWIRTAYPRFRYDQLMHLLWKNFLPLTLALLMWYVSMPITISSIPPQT
UniProt Q92692, sequence (Q92692 whole entry, looked up): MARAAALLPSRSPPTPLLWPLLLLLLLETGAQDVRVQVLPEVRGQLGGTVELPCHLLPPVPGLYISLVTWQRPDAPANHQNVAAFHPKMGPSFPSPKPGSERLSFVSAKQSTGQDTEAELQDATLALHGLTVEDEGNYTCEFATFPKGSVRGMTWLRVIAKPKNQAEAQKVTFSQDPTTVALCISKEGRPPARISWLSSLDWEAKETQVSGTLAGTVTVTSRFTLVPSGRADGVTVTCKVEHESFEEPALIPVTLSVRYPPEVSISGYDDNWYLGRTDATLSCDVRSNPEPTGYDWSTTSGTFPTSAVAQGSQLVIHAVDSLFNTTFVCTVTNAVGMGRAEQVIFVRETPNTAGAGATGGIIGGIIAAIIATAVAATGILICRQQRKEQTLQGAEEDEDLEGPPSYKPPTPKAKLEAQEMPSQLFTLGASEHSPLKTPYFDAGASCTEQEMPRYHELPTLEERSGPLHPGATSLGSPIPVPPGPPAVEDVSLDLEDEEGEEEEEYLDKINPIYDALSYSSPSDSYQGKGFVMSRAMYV
UniProt Q6VY07, sequence (Q6VY07 whole entry, looked up): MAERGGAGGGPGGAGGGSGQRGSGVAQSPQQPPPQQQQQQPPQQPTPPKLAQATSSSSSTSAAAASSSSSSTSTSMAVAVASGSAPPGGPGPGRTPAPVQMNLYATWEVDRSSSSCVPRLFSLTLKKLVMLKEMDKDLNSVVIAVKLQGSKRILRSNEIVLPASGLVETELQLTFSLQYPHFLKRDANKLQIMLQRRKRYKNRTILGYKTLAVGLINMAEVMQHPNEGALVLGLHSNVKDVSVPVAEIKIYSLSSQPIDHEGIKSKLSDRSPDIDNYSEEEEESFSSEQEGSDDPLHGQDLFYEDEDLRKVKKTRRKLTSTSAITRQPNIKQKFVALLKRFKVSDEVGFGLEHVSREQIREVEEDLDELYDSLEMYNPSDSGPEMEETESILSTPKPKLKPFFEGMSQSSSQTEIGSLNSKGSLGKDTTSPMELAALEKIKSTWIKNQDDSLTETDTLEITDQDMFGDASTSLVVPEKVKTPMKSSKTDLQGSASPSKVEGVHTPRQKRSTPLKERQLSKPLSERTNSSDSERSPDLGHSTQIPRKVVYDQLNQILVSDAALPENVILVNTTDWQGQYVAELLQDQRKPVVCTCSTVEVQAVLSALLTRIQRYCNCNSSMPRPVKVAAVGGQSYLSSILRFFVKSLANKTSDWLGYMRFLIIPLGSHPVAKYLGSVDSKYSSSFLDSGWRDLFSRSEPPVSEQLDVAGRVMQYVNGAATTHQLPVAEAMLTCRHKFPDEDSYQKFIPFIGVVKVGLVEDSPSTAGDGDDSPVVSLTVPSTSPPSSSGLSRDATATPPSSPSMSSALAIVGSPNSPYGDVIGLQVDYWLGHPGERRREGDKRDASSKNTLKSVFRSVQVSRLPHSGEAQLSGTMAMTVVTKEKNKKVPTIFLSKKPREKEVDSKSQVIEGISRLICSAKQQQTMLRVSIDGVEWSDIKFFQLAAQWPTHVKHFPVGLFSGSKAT
UniProt O15118, sequence (O15118 whole entry, looked up): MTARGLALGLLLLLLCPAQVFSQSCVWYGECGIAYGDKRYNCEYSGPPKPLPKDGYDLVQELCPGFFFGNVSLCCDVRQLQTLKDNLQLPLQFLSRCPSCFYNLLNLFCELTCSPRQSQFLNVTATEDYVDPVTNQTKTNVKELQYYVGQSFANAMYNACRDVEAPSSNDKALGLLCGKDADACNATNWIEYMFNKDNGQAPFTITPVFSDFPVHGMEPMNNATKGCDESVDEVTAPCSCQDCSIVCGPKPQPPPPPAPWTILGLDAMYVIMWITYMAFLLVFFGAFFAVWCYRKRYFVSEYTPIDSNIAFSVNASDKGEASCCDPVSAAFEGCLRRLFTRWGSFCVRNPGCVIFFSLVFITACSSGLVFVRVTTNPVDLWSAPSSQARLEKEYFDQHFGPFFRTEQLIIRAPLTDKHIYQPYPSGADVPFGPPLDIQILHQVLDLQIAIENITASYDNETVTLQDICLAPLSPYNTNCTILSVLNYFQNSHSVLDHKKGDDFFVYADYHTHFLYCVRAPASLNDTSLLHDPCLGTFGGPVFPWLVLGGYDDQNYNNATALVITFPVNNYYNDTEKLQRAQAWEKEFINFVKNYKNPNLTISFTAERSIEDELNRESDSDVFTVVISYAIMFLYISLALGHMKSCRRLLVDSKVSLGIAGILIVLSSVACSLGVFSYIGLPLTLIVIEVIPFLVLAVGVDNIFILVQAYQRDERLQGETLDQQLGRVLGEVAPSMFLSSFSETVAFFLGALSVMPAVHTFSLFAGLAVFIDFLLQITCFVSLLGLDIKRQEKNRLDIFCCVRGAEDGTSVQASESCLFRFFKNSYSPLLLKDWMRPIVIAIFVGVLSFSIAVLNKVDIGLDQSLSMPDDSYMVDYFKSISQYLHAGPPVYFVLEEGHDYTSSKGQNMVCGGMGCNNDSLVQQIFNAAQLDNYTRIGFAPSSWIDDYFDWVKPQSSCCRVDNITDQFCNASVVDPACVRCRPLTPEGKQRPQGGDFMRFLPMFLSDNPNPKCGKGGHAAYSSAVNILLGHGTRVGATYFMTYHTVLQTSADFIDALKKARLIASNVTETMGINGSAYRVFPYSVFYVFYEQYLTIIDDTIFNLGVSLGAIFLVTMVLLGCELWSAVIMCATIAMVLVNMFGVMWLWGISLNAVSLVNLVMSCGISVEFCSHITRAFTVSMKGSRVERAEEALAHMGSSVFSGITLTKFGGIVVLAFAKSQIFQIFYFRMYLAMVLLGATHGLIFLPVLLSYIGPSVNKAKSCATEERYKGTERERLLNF
UniProt Q9H019, sequence (Q9H019 whole entry, looked up): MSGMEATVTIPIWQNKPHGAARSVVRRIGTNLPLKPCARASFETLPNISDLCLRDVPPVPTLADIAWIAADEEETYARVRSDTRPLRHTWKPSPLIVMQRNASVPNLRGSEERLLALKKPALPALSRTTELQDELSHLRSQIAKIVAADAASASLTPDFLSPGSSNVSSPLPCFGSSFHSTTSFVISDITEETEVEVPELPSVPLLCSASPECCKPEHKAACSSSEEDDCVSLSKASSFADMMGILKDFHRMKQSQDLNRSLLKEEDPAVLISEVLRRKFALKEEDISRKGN

log2 fold change, inactive:
NME7 (UniProt Q9Y5B8) -0.072
MPHOSPH8 isoform 2 (UniProt Q99549) 0.16
MTFR1L (UniProt Q9H019) 0.023
NME2P1 (UniProt O60361) 0.033
MON1A (UniProt Q86VX9) -0.101
NCOA7 (UniProt Q8NI08) 0.021
NCK1 (UniProt P16333) -0.053
NAT14 (UniProt Q8WUY8) -0.024
NUMBL (UniProt Q9Y6R0) -0.01
NDFIP1 (UniProt Q9BT67) 0.102
PACS1 (UniProt Q6VY07) -0.045
NPC1 (UniProt O15118) -0.02
MRPS21 (UniProt P82921) 0.064
MRPS16 (UniProt Q9Y3D3) 0.041
NOP58 (UniProt Q9Y2X3) -0.263
MLX (UniProt Q9UH92) 0.162
OSBPL3 (UniProt Q9H4L5) -0.37
NUDT7 (UniProt P0C024) -0.067
OPHN1 (UniProt O60890) 0.043
MTHFD1, A0A384N5Y3 0.002
NAA11 (UniProt Q9BSU3) 0.063
NECTIN2 isoform 2 (UniProt Q92692) -0.132
MRPL46 (UniProt Q9H2W6) 0.015
MRPS33 (UniProt Q9Y291) -0.012
MT-ND1 (UniProt P03886) 0.063
MRPS26 (UniProt Q9BYN8) 0.033
NEK3 (UniProt P51956) 0.067

The targets below were run with CCn1c(C(=O)N(C2CC2)C2CC2)cc2c3c(ncn3C)c(Nc3cc(C)n(C)n3)nc21 in the same assay as above.
Outline: as §1

log2 fold change, inactive:
NFYB (UniProt P25208) -0.007
NME7 (UniProt Q9Y5B8) -0.033
NPM3 (UniProt O75607) 0.036
OAF (UniProt Q86UD1) -0.087
MTFR1L (UniProt Q9H019) -0.145
NME2P1 (UniProt O60361) -0.162
MON1A (UniProt Q86VX9) 0.004
NCOA7 (UniProt Q8NI08) -0.091
NCK1 (UniProt P16333) -0.312
PAFAH2 (UniProt Q99487) -0.328
NAT14 (UniProt Q8WUY8) 0.064
NUMBL (UniProt Q9Y6R0) 0.023
NDFIP1 (UniProt Q9BT67) 0.056
NA isoform 3 (UniProt Q4G0T1) 0.004
PACS1 (UniProt Q6VY07) -0.025
NPC1 (UniProt O15118) 0.009
MRPS21 (UniProt P82921) -0.052
MRPS16 (UniProt Q9Y3D3) 0.047
NOP58 (UniProt Q9Y2X3) 0.005
MYLK (UniProt Q15746) -0.047
MLX (UniProt Q9UH92) -0.04
OSBPL3 (UniProt Q9H4L5) -0.235
NUDT7 (UniProt P0C024) 0.058
OPHN1 (UniProt O60890) -0.019
NAA11 (UniProt Q9BSU3) 0.015
NECTIN2 isoform 2 (UniProt Q92692) 0.05
MRPL46 (UniProt Q9H2W6) 0.075
MRPS33 (UniProt Q9Y291) 0
MT-ND1 (UniProt P03886) 0.094
NCBP2AS2 (UniProt Q69YL0) 0.027
NCOA5 (UniProt Q9HCD5) 0.026
MRPS26 (UniProt Q9BYN8) -0.094
MRFAP1 (UniProt Q9Y605) 0.029
ORC5 (UniProt O43913) -0.071
NEK3 (UniProt P51956) -0.024
